Hits are enriched below; roughly 9.3% of the tested compounds scored in any of these assays.
NADH coupling: inhibition of NAD/NADH coupling enzymes, library profiling | coupled PK/LDH NADH assays, four targets | IC50, µM (doses to about 10 µM), inactives show top-dose inhibition | hit rate 0.02% among 65,000;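 active = single-dose screening hits from any of four coupled enzyme assays that gave an IC50 when retested across doses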;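 note: the DPM-DC format reads NADH fluorescence rather than 340 nm absorbance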
M1 ag: activates the M1 muscarinic receptor | AID 626 | B-score at 10 µM | CHO-M1 cells, Fluo-4 calcium fluorescence, agonist mode; active compounds read high | hit rate 3% among 64,000;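 active = fluorescence rise, raw or as B-score row- and column-corrected plate score, outside the 99.7% band of its plate's samples, either direction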
Htt clearance: compounds clearing mutant huntingtin protein; hit rate 0.42% among 47,000; AID 853; inhibition, % at 1.5 µM; HeLa Exon1htt(103Q)mCFP, aggregate imaging; zero = plate's median compound well;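 active = inhibition of aggregate fluorescence above about 70%, also judged a hit by eye on the cell image, limit read from the data, passing the limit was not always enough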;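 note: cells exposed to compound for three days before fixation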
A340 absorber: compounds absorbing at 340 nm. 65,000 tested, under 10 active. AID 708. fold change at 10 µM. compound absorbance at 340 nm, fold over control;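 active = at 10 µM dose, initial 340 nm absorbance at least 2 fold that of control wells; inactive = change under 2 fold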;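 note: initial absorbance extrapolated from kinetic A340 decline of NADH oxidation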
Autofluor 339: intrinsic fluorescence of library compounds, ex339/em460 – biochemical, MLSMR library, data from DPM-DC assay, artefact control, profiling panel; hit rate 5.5% among 65,000; compound autofluorescence, ex339/em460 nm, NADH buffer; active compounds read high; 1 = no-compound wells, NADH background; fluorescence fold increase at 10 µM;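 active = at 10 µM, mean starting fluorescence two-fold or more over control wells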;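 note: signal is the first read of a kinetic run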
M1 antagonist: blocks the rat M1 muscarinic receptor response to acetylcholine; P08482; CHO-M1 cells, Fluo-4 calcium, ACh EC80 antagonist mode; active compounds read low; B-score at 10 µM; hit rate 3.4% among 64,000;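 active = calcium fluorescence response, raw or row-and-column corrected B-score, differing from the plate sample mean either way at a set confidence level, mostly lower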
Target sequence (P08482 whole entry, looked up): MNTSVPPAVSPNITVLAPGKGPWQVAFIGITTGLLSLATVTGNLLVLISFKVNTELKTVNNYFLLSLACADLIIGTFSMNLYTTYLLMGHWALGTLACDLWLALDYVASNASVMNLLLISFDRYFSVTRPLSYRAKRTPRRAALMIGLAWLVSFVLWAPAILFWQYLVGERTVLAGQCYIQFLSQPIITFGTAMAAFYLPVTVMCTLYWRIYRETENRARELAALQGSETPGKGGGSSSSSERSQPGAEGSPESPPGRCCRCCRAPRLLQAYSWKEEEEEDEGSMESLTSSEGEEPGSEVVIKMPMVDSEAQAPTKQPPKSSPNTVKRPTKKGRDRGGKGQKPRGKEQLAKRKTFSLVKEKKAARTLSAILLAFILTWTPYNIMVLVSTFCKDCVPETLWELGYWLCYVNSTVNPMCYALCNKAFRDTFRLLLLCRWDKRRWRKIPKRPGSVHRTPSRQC
An asterisk follows results filed as active.

How did COC(=O)CSc1nnc(CNC(=O)Cc2ccccc2)n1-c1ccccc1OC do in these assays?
NADH coupling: 7%; M1 ag: 0.26; Htt clearance: -1; A340 absorber: 0.98; Autofluor 339: 1.1; M1 antagonist: -0.062

How did CC1CN(C2CCN(C(=O)c3ccccc3Cl)CC2)CC(C)O1 (configuration not stated) do in these assays?
NADH coupling: 15%; M1 ag: -0.51; Htt clearance: -1; A340 absorber: 1; Autofluor 339: 1.1; M1 antagonist: 0.9

What do the screens show for `Cc1nc(-c2cnn(-c3ccccc3)c2)c2cc(C)oc2n1`?
NADH coupling: 2%; M1 ag: -1; A340 absorber: 1; Autofluor 339: 2.7*; M1 antagonist: -1.5

How did Cc1cc(NCCCCO)n2c(nc3ccccc32)c1C#N do in these assays?
NADH coupling: 10%; M1 ag: 0.78; Htt clearance: 70; A340 absorber: 1.1; Autofluor 339: 3.6*; M1 antagonist: 0.011

What do the screens show for `O=C(Nc1ccc(-c2nc3cccnc3s2)cc1)c1ccc(Br)o1`?
NADH coupling: 6%; M1 ag: 0.6; A340 absorber: 1.1; Autofluor 339: 2.2*; M1 antagonist: -0.15

What do the screens show for `CCOC(=O)C1=C(C)NC2=C(C(=O)CC(C)(C)C2)C1c1coc2ccccc2c1=O` (configuration not stated)?
Htt clearance: -16

What do the screens show for `Cn1c(=O)c2c(nc(SCCN3CCOCC3)n2Cc2ccccc2)n(C)c1=O`?
NADH coupling: 7%; M1 ag: -0.63; A340 absorber: 1; Autofluor 339: 1.1; M1 antagonist: -0.006

Results for Cn1c(=O)c2c(nc(OCc3ccccc3)n2C)n(C)c1=O ?
NADH coupling: 2%; M1 ag: 0.32; A340 absorber: 1.1; Autofluor 339: 1.1; M1 antagonist: 0.24

How did O=C1c2oc3ccccc3c(=O)c2C(c2ccc(Cl)cc2)N1c1ncccn1 (configuration not stated) do in these assays?
NADH coupling: 3%; M1 ag: -0.03; A340 absorber: 1; Autofluor 339: 1.1; M1 antagonist: 0.031

Results for CC(C(=O)Nc1ccc2c(c1)OCO2)N(c1ccc(Cl)cc1)S(C)(=O)=O (configuration not stated) ?
NADH coupling: 3%; M1 ag: 0.2; Htt clearance: -40; A340 absorber: 1.1; Autofluor 339: 1.1; M1 antagonist: -0.62

How did COc1ccc(S(=O)(=O)NC(CC(=O)NCc2ccco2)c2ccco2)cc1 (configuration not stated) do in these assays?
NADH coupling: 3%; M1 ag: 0.51; Htt clearance: -84; A340 absorber: 0.99; Autofluor 339: 1.1; M1 antagonist: 0.19

What do the screens show for `Fc1ccc(-n2[nH]nnc2=S)cc1N1CCCC1`?
NADH coupling: 7%; M1 ag: -0.79; A340 absorber: 1; Autofluor 339: 1.1; M1 antagonist: 0.003

Results for COC(=O)c1cc2c(=O)n3ccccc3nc2n(Cc2cccnc2)c1=N ?
NADH coupling: 4%; M1 ag: -0.0017; Htt clearance: 29; A340 absorber: 1.1; Autofluor 339: 3.7*; M1 antagonist: -0.24

How did O=c1oc2cc(O)ccc2c2oc3cc(O)ccc3c12 do in these assays?
NADH coupling: 5%; M1 ag: 0.41; A340 absorber: 1; Autofluor 339: 2.4*; M1 antagonist: 0.61

What do the screens show for `O=C(Cn1cnc2c(nnn2Cc2ccccc2F)c1=O)NCc1ccco1`?
NADH coupling: 7%; M1 ag: -0.52; A340 absorber: 1; Autofluor 339: 1.1; M1 antagonist: -0.073

Results for CN1CCN(C(=O)c2cc3nc(-c4ccc(F)cc4)cc(C(F)(F)F)n3n2)CC1 ?
NADH coupling: 16%; M1 ag: -0.79; Htt clearance: -79; A340 absorber: 1.1; Autofluor 339: 1.4; M1 antagonist: 0.02

Results for Cn1c(C(=O)NCCCN2CCN(c3ccccc3F)CC2)cc2c(=O)n(C)c3ccccc3c21 ?
NADH coupling: 12%; M1 ag: 0.53; A340 absorber: 1; Autofluor 339: 1.3; M1 antagonist: -1.7

What do the screens show for `COc1ccccc1N1CCN(C(=O)c2cnn3cccnc23)CC1`?
NADH coupling: 2%; M1 ag: 0.56; Htt clearance: -1; A340 absorber: 1; Autofluor 339: 1.1; M1 antagonist: -0.63

What do the screens show for `N#CC1=C(N)N(c2ccccc2)C(c2ccco2)C1(C#N)C#N` (configuration not stated)?
NADH coupling: 4%; M1 ag: -0.74; A340 absorber: 1; Autofluor 339: 2.2*; M1 antagonist: 0.011

Results for CS(=O)(=O)N(CC(=O)NCc1ccccn1)Cc1ccc(Cl)cc1 ?
NADH coupling: 2%; M1 ag: 1; Htt clearance: 49; A340 absorber: 1; Autofluor 339: 1.1; M1 antagonist: 0.072

How did CCOC(=O)N1CCN(C(=O)Cn2cc3c(n2)CCCC3)CC1 do in these assays?
NADH coupling: 5%; M1 ag: -3.2*; A340 absorber: 1; Autofluor 339: 1.1; M1 antagonist: 0.11

Results for CC1(C)CC(=O)C=C(NCCc2ccc(S(N)(=O)=O)cc2)C1 ?
NADH coupling: 5%; M1 ag: -0.38; A340 absorber: 1; Autofluor 339: 1.1; M1 antagonist: 0.27

Results for CCOc1ccc(-n2c(SCC(=O)Nc3nccs3)nc3c(c2=O)SCC3)cc1 ?
NADH coupling: 3%; M1 ag: -0.11; A340 absorber: 1.1; Autofluor 339: 1.1; M1 antagonist: -0.83

What do the screens show for `Nc1ccc2nc3n(c(=O)c2c1)CCC3`?
NADH coupling: 9%; M1 ag: 0.48; A340 absorber: 1.1; Autofluor 339: 2.1*; M1 antagonist: 0.031

How did COCCn1cc(C(=O)N2CCCC(C)C2)c2c3ccccc3n(C)c2c1=O (configuration not stated) do in these assays?
NADH coupling: 10%; M1 ag: 0.0061; Htt clearance: -21; A340 absorber: 1; Autofluor 339: 4.5*; M1 antagonist: -0.25

What do the screens show for `CN(C)S(=O)(=O)Nc1ccccc1C(N)=O`?
NADH coupling: 3%; M1 ag: -0.19; Htt clearance: -31; A340 absorber: 0.99; Autofluor 339: 2.9*; M1 antagonist: -0.044

What do the screens show for `CCOC(=O)c1oc2cccc(OCC(O)CNC(C)C)c2c1C` (configuration not stated)?
NADH coupling: 12%; M1 ag: -0.0085; A340 absorber: 1; Autofluor 339: 3.6*; M1 antagonist: 1

How did COc1ccc(C(C)=O)cc1CSc1nnc(-c2ccccc2O)n1-c1ccccc1 do in these assays?
Htt clearance: 10

Results for CCS(=O)(=O)c1ccc(S(=O)(=O)CC)s1 ?
NADH coupling: 1%; M1 ag: 0.9; A340 absorber: 1; Autofluor 339: 1; M1 antagonist: 0.53
